Source: PubChem BioAssay AID623980 (National Center for Advancing Translational Sciences (NCATS), 2012)
The list shows a part of the results. Active and inactive are the calls of the source. The call rests on the fitted dose curve; in most records, active means well fitted curve in the direction sought with a large enough effect; inactive means no such curve, though single readings can be large or run the other way.

experiment: qHTS for Inhibitors of mutant isocitrate dehydrogenase 1 (IDH1): Cherrypicks Autofluorescence Interference; conditions: Resorufin detection reagent fluorescence interference, cell-free; series mostly up to 51.2 µM
Excerpt: Readout Interference Assay for Inhibitors of IDH1 R132H and WT IDH1 Malignant glioblastomas (WHO grade IV), including primary and secondary glioblastomas, are among the most lethal with a median survival of one year, and unfortunately they are also the most prevalent type of brain tumors. By and large the standard of care of gliomas remains the use of the oral alkylating agent temozolomide and radiotherapy following surgical tumor resection. There is an urgent unmet medical need for novel therapeutics for gliomas. IDH mutations occur in up to 70% of grade II-IV secondary glioblastomas, and IDH1 R132H is the most prevalent mutation. […] Wild-type (WT) IDH1 catalyzes the conversion of isocitrate to a-ketoglutarate with the concomitant reduction of NADP+ to NADPH. In contrast, IDH1 R132H catalyzes the conversion of -ketoglutarate to 2-hydroxyglutarate (2-HG) with the concomitant oxidation of NADPH to NADP+ [5]. Recently, a second significant advancement for the field was the finding that IDH is an oncogene, and that its metabolic product 2-HG may contribute to the pathogenesis of IDH-mutated cancers. […] Although this link to cancer is tantalizing, the direct evidence of how 2-HG drives pathogenesis of gliomas and AML remains a subject of further research. The goal of this detection interference assay is to identify whether the potential small-molecule inhibitors of IDH1 R132H or WT IDH1 confound the fluorescence readout by interfering with the detection reagent. Inhibition of the detection reagent would lead to a decrease in observed fluorescence of the product resorufin relative to the DMSO control. Compounds were screened as concentration-titration series that ranged from 76 uM to 0.15 uM. NIH Molecular Libraries Probe Production Network [MLPCN] NIH Chemical Genomics Center [NCGC] MLSCN Grant: R03 DA032129 PI Name: Dr. Lenny Dang
Detection reagent buffer was dispensed into black, solid 1536-well plates at 9 microL/well in 20 mM Tris buffer, pH 7.5, containing final concentrations of 10 mM MgCl2, 20 mM NaCl, 0.05% BSA, 2 mM beta-ME, 0.008 mM NADPH, 1 mM alpha-ketoglutarate, and 0.008 mM resorufin. Then, 23 nL of compounds or DMSO were delivered to each well using a pin tool. The fluorescence intensity was monitored on an Envision plate reader at 590 nm (Ex 540, Em 590, bodipy mirror, 10 flashes). The %Activity was determined from the corrected fluorescence values. Resorufin at 0x was included to normalize %Activity of identified inhibitors; 0x resorufin values corresponded to 100%Activity (full inhibition), while 1x resorufin values were used to normalize 0%Activity (no inhibition). Concentration-response curves were fitted to the signals arising from the resulting fluorescence. The concentration-response curves were then classified based on curve quality (r2), response magnitude and degree of measured activity, and compounds were subsequently categorized based on their curve class. […] Keywords: Isocitrate dehydrogenase, IDH1, IDH1 R132H, 2-HG, 2-hydroxyglutarate, AML, glioma, MLSMR, MLPCN, NIH Roadmap, qHTS, NCGC

outcome, inactive:
C(=N/Nc1cc(N2CCOCC2)nc(N2CCOCC2)n1)/c1ccccc1, Cc1nc(C)c(C(=O)N(c2ccc(C)c(C)c2)C(C(=O)NCc2ccco2)c2ccccc2)s1 (centres undefined), CCCCC(=O)NC(c1ccc(OC)c(OC)c1)c1ccc2cccnc2c1O (centres undefined), CCSc1nc2sc3c(c2c(=O)n1-c1ccc(C)cc1)CCN(C)C3, COc1ccc(C(CCN(Cc2ccc(OC)c(OC)c2)C(=O)CCl)c2ccccc2)cc1 (centres undefined), COc1cc(/C=C2/C(=O)ON=C2C)ccc1OCc1ccccc1F, CCCCOc1ccc(CN2C(=O)C(=O)c3cc(Br)cc(C)c32)cc1OC, CC(C)(C)c1ccc(S(=O)(=O)Nc2ccc(O)c(Sc3nc4ccccc4s3)c2)cc1, Cc1ccc2nc(N3C(=O)C(O)=C(C(=O)c4ccco4)C3c3cccc(O)c3)sc2c1 (centres undefined), COc1cc(/C=C2/SC(=S)N(Cc3ccccc3)C2=O)cc(OC)c1O, CC(C)Nc1nc(N(c2ccccc2)c2ccccc2)nc(-n2ccnc2)n1, CCC(C)(C)NC(=O)C(c1cccn1C)N(Cc1ccc(C)cc1)C(=O)Cn1nnc2ccccc21 (centres undefined), CCOC(=O)c1ccc(N2C(=O)c3n[nH]c(-c4ccco4)c3C2c2ccc(O)cc2)cc1 (centres undefined), CCOC(=O)c1oc2c(CN3CCN(CCO)CC3)c(O)c(CC)cc2c(=O)c1-c1nc2ccccc2s1, CC(C)N(C(=O)CSc1nc(COc2ccccc2)nc2ccccc12)C(C)C, CCCNc1ncnc2c1c(-c1ccccc1)cn2-c1ccc(OCC)cc1, Cc1ccc(Nc2nc(CSc3nnc(-c4ccncc4)n3-c3ccccc3C)cs2)cc1, COc1ccc(C(C(=O)NC2CCCCC2)N(C(=O)c2snc(C(N)=O)c2N)c2ccccc2OC)cc1 (centres undefined), Cc1ccc(-c2nn(-c3ccccc3)cc2/C=C2\SC(=S)N(CCCCCC(=O)O)C2=O)o1, COC(=O)c1ccc(-c2c(-c3ccccc3)ncc3cc(OC)c(OC)cc23)cc1, COc1ccc(/C=N/Nc2cc(N3CCOCC3)nc(C)n2)c(OC)c1, Cc1nc(-c2ccc(Cl)cc2)sc1C(=O)CBr, COc1cc2c(-c3ccc4c(c3)OCO4)c(-c3ccsc3)oc(=O)c2cc1OC, CCCc1[nH]nc2c1C(c1ccc(OC)c(Cn3nc(C)c(Br)c3C)c1)C(C#N)=C(N)O2 (centres undefined), O=C(NC(Nc1nc2ccc([N+](=O)[O-])cc2s1)(C(F)(F)F)C(F)(F)F)c1ccccc1, Cn1c(COc2ccc(Cl)cc2)nc2ccccc2c1=O, CCCc1nc2c(c(=O)c3ccccc3n2C)c(=O)n1C1CCCCCC1, COc1ccc(/C=C2/SC(=O)N(CCCCCC(=O)Nc3ccccc3C(=O)O)C2=S)cc1, N#CC1=C(N)C(C#N)(C#N)[C@H](c2ccsc2)[C@H]2COCC=C12, COc1ccc(Cl)cc1-n1c(=S)sc2c(=O)n(-c3ccc(F)cc3)c(SCC(=O)O)nc21, Cc1cccc(N(C(=O)Cc2cccs2)C(C(=O)NC2CCCC2)c2ccsc2)c1 (centres undefined), O=C1c2cccc3cccc(c23)C(=O)N1CCCCCc1n[nH]c(=S)o1, CCCOc1ccc(C2c3c(-c4ccccc4O)n[nH]c3C(=O)N2Cc2cccnc2)cc1 (centres undefined), COC(=O)c1cccc(N(C(=O)c2ccco2)C(C(=O)NC2CCCC2)c2ccco2)c1 (centres undefined)
